From PubChem
Rows were chosen to be rich in hits. Some 1.3% of all compounds tested hit in one or more screens of this group.
PLAP act: PLAP enzyme activators, biochemical, luminescence, HTS | purified PLAP enzyme, luminescent substrate read-out; stronger effect = higher value | activation fold at 20 µM | 96,000 compounds, 1.2% hits; in the data active means activation fold above about 2
Ecoli WT expand: growth inhibitors of wild-type E. coli, primary screen, strain BW25113, expanded library, OD600; OD600 absorbance; growth inhibition, % at 100 µM; 98,000 compounds, 0.15% hits;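 active means growth inhibition above about 50% at one test dose, limit read from the data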;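 further: growth measured after 20 h incubation at 37 °C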
TNAP act DEA: human TNAP enzyme activators, primary screen, biochemical, luminescent, intermediate phosphate acceptor level. purified TNAP, CDP-star luminescence, 100 mM DEA, 30 min; stronger effect = higher value; scale: 0 levamisole-inhibited, 1 vehicle-only enzyme. 64,000 tested, under 10 active. activation factor at 20 µM. Alkaline phosphatase, tissue-nonspecific isozyme (Homo sapiens), P05186;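 active means activation factor of at least 2 at 20 µM, relative to controls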
HePTP inhibitor: inhibitors of human HePTP phosphatase, primary screen, biochemical, absorbance, leukemia target; recombinant HePTP phosphatase activity, OD absorbance; inhibition, % at 20 µM; 110,000 compounds, 0.64% hits; in the data active means inhibition above about 50%;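 further: plate controls were vehicle for no effect and reference inhibitor for full effect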
Target sequence (P35236 whole entry, looked up): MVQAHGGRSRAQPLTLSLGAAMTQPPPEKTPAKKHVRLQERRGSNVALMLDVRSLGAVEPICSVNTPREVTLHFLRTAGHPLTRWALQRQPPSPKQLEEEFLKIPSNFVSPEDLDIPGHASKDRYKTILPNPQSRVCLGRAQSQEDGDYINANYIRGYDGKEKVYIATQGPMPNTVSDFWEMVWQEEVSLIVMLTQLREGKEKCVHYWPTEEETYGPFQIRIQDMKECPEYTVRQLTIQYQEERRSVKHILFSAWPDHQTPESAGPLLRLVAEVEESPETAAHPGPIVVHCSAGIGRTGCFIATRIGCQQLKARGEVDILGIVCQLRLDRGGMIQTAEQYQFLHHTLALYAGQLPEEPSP
An asterisk follows results filed as active; · = no result shown.

SMILES | PLAP act | Ecoli WT expand | TNAP act DEA | HePTP inhibitor
Oc1c(CN2CCCCC2)cc(Br)c2cccnc12 | 1.6 | 100.0* | 0.5 | -6.4
OC(COCC1COc2ccccc2O1)CN1CCN(c2ccccc2F)CC1 (configuration not stated) | 1.3 | 1.0 | · | ·
Cc1[nH]n(-c2ccccc2)c(=O)c1/C=N/c1ccccn1 | 2.1* | 3.0 | 0.9 | -1.3
Cc1nn(-c2ccccc2C(=O)O)c(=O)c2ccccc12 | 1 | 1.0 | 0.9 | 15.2
Cc1ccc(NC(=O)N/C=C/c2ccco2)c(C)c1 | 2.4* | -3.0 | · | ·
Cc1ccc(C)n1-c1ccccc1C(=O)O | · | · | · | 104.3*
COc1ccc(-c2cc(-c3cc(F)ccc3O)[nH]n2)cc1OC | 1.2 | 3.0 | 1.1 | 10.2
COC(=O)C1=NN(C(=O)c2ccc(C)cc2)C(O)(c2ccc(Cl)cc2)C1 (configuration not stated) | 1.5 | 9.0 | · | 7.9
CC1(C)Cc2c(cnn2-c2ccccc2)C(=O)/C1=N\NC(=O)c1ccccc1 | 0.9 | -5.0 | · | ·
CSc1nnc(-c2sc3cc(C(F)(F)F)cnc3c2-c2ccccc2)n1C | 2* | 10.0 | · | ·
COc1cc(/C=C2/SC(=S)NC2=O)cc(Cl)c1OCc1ccc(Cl)cc1Cl | · | · | · | 101.7*
Cc1cc(NC(=O)c2ccc(-c3ccc(Cl)cc3)o2)ccc1NC(=O)c1ccco1 | · | · | · | 60.8*
Cc1ccc2nc3nc(C)cc(C)c3c(N)c2c1 | · | · | · | -5.5
Nc1ccc(C(=O)O)c(O)c1 | · | · | 0.9 | 12.8
Cc1ccc(N=Cc2c(C(F)(F)F)[nH]n(-c3ccccc3)c2=O)cc1 | · | · | · | 63.7*
O=C1NC(=S)NC(=O)C1=Cc1cc(Cl)c(OCc2ccc(C(=O)O)cc2)c(Cl)c1 | · | · | · | 103.6*
CCOC(=O)c1c(C)[nH]c(N=Nc2cccc(C)c2)c1C | 1.3 | 16.0 | · | ·
COC(=O)C1C(O)=C(C=NCC(C)N=CC2=C(O)C(C(=O)OC)C(C)(C)CC2=O)C(=O)CC1(C)C (configuration not stated) | 2.2* | 3.0 | 1 | 6.4
CCOC(=O)CCCCC(=O)c1[nH]c(=O)[nH]c1CSc1nc2ccccc2[nH]1 | · | 5.0 | 1.3 | 5.7
CCCCCCCCNC(=O)CCNC(=O)c1ccc(C(C)(C)C)cc1 | 2* | -9.0 | · | ·
O=C(CSc1cccc[n+]1[O-])c1cc2ccccc2o1 | 1.4 | 97.0* | 0.9 | -4.3
COC(=O)c1ccc(Cl)c(NC(=O)C(C)NC(=O)C(c2ccccc2)c2ccccc2)c1 (configuration not stated) | · | · | · | -1.0
COc1ccc(OC)c(N(CC(=O)NCc2ccco2)S(=O)(=O)c2ccccc2)c1 | · | · | · | 2.8
COCCn1c(=NC(=O)CSC(C)=O)sc2cc(OC)ccc21 | 0.9 | 0.0 | 0.9 | -4.5
COC(=O)c1ccc(C2C(C(=O)Nc3ccccc3C)=C(C)Nc3ncnn32)cc1 (configuration not stated) | 0.8 | -6.0 | 0.9 | 1.2
SMILES | PLAP act | Ecoli WT expand | TNAP act DEA | HePTP inhibitor
CC(C)(C)c1ccc(OCC(=O)Nc2ccc(-c3nc4cccnc4o3)cc2)cc1 | 2* | 0.0 | · | ·
O=C(CSCc1ccccc1)Nc1cccc(C(=O)Nc2ccccc2C(=O)O)c1 | 1.3 | -1.0 | · | ·
CCc1nc(SCc2cc(Cl)ccc2OC)n[nH]1 | 2.2* | 8.0 | 1 | 3.9
CCCCCCCCNc1nc(OC)nc(OC)n1 | · | · | · | 67.5*
CCCOc1ccc(C(=O)NNC(=S)NC(C)=O)cc1 | 1.4 | 88.0* | · | ·
O=C(O)c1ccc(/C=N/c2ncn[nH]2)cc1 | · | · | · | 99.9*
O=C(COc1ccccc1)Nc1nnc(-c2ccccc2)o1 | 1 | 24.0 | 0.9 | -8.7
O=[N+]([O-])c1cc([N+](=O)[O-])c2oc(-c3ccccc3)c(Br)c2c1O | · | · | · | 104.2*
O=C(COc1cccc2ccccc12)NNC(=O)C1CCCO1 (configuration not stated) | 2.2* | 5.0 | · | -7.3
CCNC(=S)NN=C1CCC(C(C)(C)C)CC1 (configuration not stated) | 1.1 | -3.0 | · | ·
Cc1cc(C)c(S(=O)(=O)Nc2ccc[nH]c2=O)c(C)c1 | 2* | 6.0 | 1.1 | 1.0
COC(=O)c1ccccc1NC(=O)c1c(Cl)cccc1Cl | · | · | · | 4.5
COc1ccc(C(CNC(=O)c2cc(=O)[nH]c3ccccc23)N2CCCC2)cc1 (configuration not stated) | 1.3 | 8.0 | 0.9 | 0.8
O=C1NC(=S)N(c2cccc(Br)c2)C(=O)/C1=C/c1ccc(-c2cccc([N+](=O)[O-])c2)o1 | · | · | · | 25.2
O=C(CCc1ccccc1)Nc1ncn[nH]1 | 2.6* | 1.0 | 1.7 | -2.0
